Screening data as filed in PubChem.
HP1b chromo inh: HP1-beta chromodomain-methylated histone interaction inhibition | P83916 | AlphaScreen HP1-beta / biotin-H3K9me3 peptide binding | Potency, µM (titrated, usually from 114 µM), for the others: top-dose activity change, negative = inhibition, usual class: inhibitors | 390,000 compounds, 0.56% hits | AID 540317; note: nearly all actives have a fitted effect of over 70% in size
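HP1-beta protein (50 nM final) preincubated 30 min at room temperature with biotinylated H3(1-18)K9me3 peptide (50 nM) in PBS pH 7.4, 0.01% Tween-20, then compound added for 30 min. AlphaScreen streptavidin donor/nickel chelate acceptor beads (10 ug/mL final), 30 min dark, luminescence read.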
Sfp inh: inhibitors of Bacillus subtilis Sfp phosphopantetheinyl transferase | Biochemical Sfp PPTase activity, qHTS | AID 1490 | Potency, µM, without a hit: largest response in the series, negative = inhibition, most hits filed as inhibitors | Q9F4F7 | 310,000 compounds, 3.5% hits;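 note: the enzyme is Sfp with the accession as filed and its product quenches rhodamine fluorescence; 0% = enzyme reaction without inhibitor and -100% = no enzyme wells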
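After 15 min at room temperature with compound, 15 nM Sfp received 5 uM rhodamine-CoA plus 12.5 uM BHQ-2-ybbR (50 mM Hepes pH 7.6, 10 mM MgCl2). Rate came from the fluorescence difference over 30 min, ex 525/em 598 nm.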
JMJD2A Tudor inh: inhibitors of human JMJD2A Tudor domain; O75164; AlphaScreen JMJD2A-Tudor / H3K4me3 peptide binding; Potency, µM (top dose mostly 114 µM), inactives show at the highest dose activity change, negative = inhibition, usual class: inhibitors; 390,000 compounds, 4.4% hits; AID 504339; note: % is set by controls: 0 for no effect and ±100 for the full control effect; nearly all actives have a fitted effect of over 50% in size
Target sequence (O75164 whole entry, looked up, the tested form may be a part): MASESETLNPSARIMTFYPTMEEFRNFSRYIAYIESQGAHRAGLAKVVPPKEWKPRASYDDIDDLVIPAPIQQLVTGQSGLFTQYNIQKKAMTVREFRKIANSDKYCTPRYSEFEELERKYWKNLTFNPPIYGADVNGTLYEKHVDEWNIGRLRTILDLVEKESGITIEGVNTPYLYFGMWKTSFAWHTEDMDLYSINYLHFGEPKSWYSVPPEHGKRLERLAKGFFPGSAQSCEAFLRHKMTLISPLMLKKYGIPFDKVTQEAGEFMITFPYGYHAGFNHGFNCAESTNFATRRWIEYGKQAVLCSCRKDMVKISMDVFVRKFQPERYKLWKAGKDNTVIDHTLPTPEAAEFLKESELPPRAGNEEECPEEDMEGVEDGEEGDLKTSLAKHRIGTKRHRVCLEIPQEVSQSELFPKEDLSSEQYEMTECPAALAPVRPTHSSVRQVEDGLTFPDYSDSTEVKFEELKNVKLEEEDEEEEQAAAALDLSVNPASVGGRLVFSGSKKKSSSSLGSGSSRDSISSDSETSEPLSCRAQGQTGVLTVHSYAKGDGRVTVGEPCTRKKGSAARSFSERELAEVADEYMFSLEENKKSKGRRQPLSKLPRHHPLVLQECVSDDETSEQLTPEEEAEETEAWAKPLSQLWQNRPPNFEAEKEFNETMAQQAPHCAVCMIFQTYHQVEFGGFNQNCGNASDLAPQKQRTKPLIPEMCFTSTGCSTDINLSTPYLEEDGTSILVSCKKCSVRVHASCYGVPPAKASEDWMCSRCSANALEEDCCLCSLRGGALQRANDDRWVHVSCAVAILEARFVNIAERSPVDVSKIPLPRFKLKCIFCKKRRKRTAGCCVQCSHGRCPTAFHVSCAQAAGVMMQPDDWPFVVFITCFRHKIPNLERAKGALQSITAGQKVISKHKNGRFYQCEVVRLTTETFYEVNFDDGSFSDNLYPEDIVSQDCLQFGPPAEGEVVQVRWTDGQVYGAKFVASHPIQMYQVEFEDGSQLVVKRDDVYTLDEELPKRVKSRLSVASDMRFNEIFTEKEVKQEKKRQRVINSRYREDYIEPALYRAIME
BAZ2B inh: inhibitors of human BAZ2B bromodomain; AID 504333; AlphaScreen BAZ2B-H3K14Ac peptide displacement; 360,000 compounds, 4.4% hits; Potency, µM (highest dose often 114 µM), for inactives: top-dose activity change, negative = inhibition, usual class: inhibitors; Q9UIF8; note: % is set by controls: 0 for no effect and ±100 for the full control effect; nearly all actives have a fitted effect of over 60% in size
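Inhibition is scored as reduced AlphaScreen emission. The BAZ2B/b-H3(5-23)K14Ac complex (50 nM each) in PBS pH 7.4, 0.01% Tween-20 meets compound (up to 110 uM) for 30 min at RT before bead addition.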
G9a block: blocks human histone lysine methyltransferase G9a | Potency, µM (doses to about 102 µM), inactives show top-dose activity, negative = inhibition, actives largely listed as inhibitors | Q96KQ7 | G9a H3K9 monomethylation, AlphaScreen, 2 h | 350,000 compounds, 8.8% hits; note: % is set by controls: 0 for no effect and ±100 for the full control effect; nearly all actives have a fitted effect of over 75% in size
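Chemiluminescent proximity detection of H3K9 monomethylation, read after 10 min bead incubation in the dark. Reaction: 20 nM G9a, 500 nM biotin-H3K9 peptide, 20 uM SAM cofactor, 2 h, room temperature, following 15 min enzyme-compound preincubation.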
12-LOX inh: blocks human arachidonate 12S-lipoxygenase; P18054; purified 12hLO, xylenol orange hydroperoxide absorbance; Potency, µM (doses to about 108 µM), without a hit: top-dose activity change, negative = inhibition, usual class: inhibitors; 580,000 compounds, 1.1% hits; AID 1671190; note: % is set by controls: 0 for no effect and ±100 for the full control effect
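Purified human 12hLO at 150 nM in 25 mM Hepes, 0.01% Triton X-100, pH 7.0, preincubated 15 min at room temperature with compound. Reaction started with 40 uM arachidonic acid, 30 min at room temperature. Hydroperoxide measured by Fe-xylenol orange, 573/405 nm absorbance ratio.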
* hit, by the source's call; i = inactive; ? = inconclusive; nt = not tested or not shown; ! = a repeat was not active; [ ] = remark or other dose. Shown are actives, neighbours in structure and some others; about 8.7% of the full set was active somewhere. Calls come from the whole dose curve; as a rule, active = well fitted curve in the direction sought with a large enough effect; inconclusive = small, poorly fitted or top-dose-only effect, or another doubt; inactive = no such curve, though single readings can be large; an effect the other way counts as inactive or inconclusive. Potency is the fitted concentration of half-maximal effect.

SMILES	HP1b chromo inh	Sfp inh	JMJD2A Tudor inh	BAZ2B inh	G9a block	12-LOX inh
Brc1cccc(/C=N/Nc2nn[nH]n2)c1	40%	?	-6%	?	50µM*	-7%
CC(C(=O)Nc1ccc(C(F)(F)F)cc1)N(C)CC(=O)N1CCN(Cc2ccccc2)CC1 (stereo unspecified)	20µM*	nt	0.89µM*	nt	nt	-16%
CCN(CC)c1ccc(N=Cc2ccc([N+](=O)[O-])o2)cc1	22µM*	28µM*	40µM*	10µM*	2.5µM*	?
O=C(Nc1ccc2c(c1)OCCO2)c1cnc2n(c1=O)CCS2	36%	5%	1%	2%	50µM*	?
CCc1cnc2c(c1SCC(=O)N1CCCCC1)c(=O)n(C)c(=O)n2C	-11%	nt	-10%	-4%	-3%[59 µM]	1%
CCCCC(=O)Nc1ccc2c(c1)nc1n2CCN(CCOC)C1	50%	10%	-27%	-11%	32µM*	126%
O=S(=O)(NC1=NCN(CCc2ccccc2)CN1)c1ccc(Br)cc1	nt	nt	nt	nt	nt	8%
Cc1ccc(O)c(NC(=S)NC(=O)/C=C/c2ccco2)c1	24%	-9%	-23%	-24%	-4%	?
Cc1ccccc1CSc1nnc(-c2cccs2)n1Cc1ccco1	20%	-12%	-33%	?	-32%[0.0925 µM]	0%
OCC1(CO)CCCC12COC(c1ccccc1)OC2 (stereo unspecified)	nt	nt	nt	nt	nt	3%
CC(Oc1cc(Cl)ccc1Cl)c1nc(-c2cccnc2)no1 (stereo unspecified)	nt	nt	nt	nt	nt	-7%
Cn1cnc(S(=O)(=O)Nc2cc(-c3ccc(Cl)cc3)nn2C)c1	29%	11%	-11%	0%	50µM*	5%
CN1CCC(Nc2ncc(C(C)(C)C(=O)O)c(N3CCOCC3)n2)CC1	nt	nt	nt	nt	nt	70%
CN(Cc1ccccc1Cl)C(=O)c1ccc2c(c1)CCCN2S(C)(=O)=O	nt	nt	nt	nt	nt	12%
O=C(NNC(=S)NC(=O)c1ccccc1[N+](=O)[O-])c1ccccc1	30%	16%	-3%	11%	?	-18%
CCCCCn1c(=S)[nH]c2ncccc2c1=O	39%	17%	-6%	10%	20%[2.33 µM]	-7%
Cc1ccc(CNC(=O)CCNS(=O)(=O)c2c(C)[nH]c(C)c2C(=O)N2CCCC2)cc1	nt	nt	nt	nt	nt	16%
COc1ccccc1NC(=S)NCCSc1ccc(Cl)cc1	36%	5%	-2%	-30%	-4%	2%
Nc1[nH]c(=S)[nH]c(=O)c1-c1ccccc1	-28%	-75%	35µM*	1%	?	7.1µM*
CCc1ccc(Nc2n[n+](-c3ccccc3)c(-c3ccc(C(=O)O)cc3)s2)cc1	-9%	45µM*	79µM*	35µM*	32µM*	?
CC(C)(C)NC(=O)CSc1ncnc2c1nnn2Cc1ccccc1Cl	-2%	3%	50µM*	-1%	-32%	0%
CC(Cn1cccn1)C(=O)N1CCC2(CC1)Nc1ccccc1NC2=O (stereo unspecified)	nt	nt	nt	nt	nt	1%
O=C(O)c1ccc(N2C(=O)CC(N3CCN(c4ccc(Cl)cc4)CC3)C2=O)cc1 (stereo unspecified)	47%	6%	-17%	?	45µM*	0%
COc1cc(-c2nc(CN3CCN(C(=O)c4ccco4)CC3)c(C)o2)ccc1F	22%	8%	-31%	?	-5%	?
COc1ccc(CC(=O)NCc2nnc(SCc3ccc([N+](=O)[O-])cc3)n2C)cc1	18%	15%	-15%	-13%	13%	-15%
SMILES	HP1b chromo inh	Sfp inh	JMJD2A Tudor inh	BAZ2B inh	G9a block	12-LOX inh
CCOC(=O)c1[nH]c2ccccc2c1NC(C)=O	31%	21%	-17%	-2%	21%[12.7 µM]	12%[57.4 µM]
Cc1c(C)c2cccnc2c2ncccc12	33%	nt	10µM*	5.6µM*	nt	nt
COc1ccc(-n2c(C)c(C(=O)O)c3cc(OC)ccc32)cc1	nt	nt	nt	nt	nt	-11%
Cc1c(C(=O)NCC2COc3ccccc3O2)oc2ccc(S(=O)(=O)N3CC(C)CC(C)C3)cc12 (stereo unspecified)	4%	-17%	-14%	12%	-47%[2.33 µM]	22%
NC(=S)c1ccc[n+]([O-])c1	?	nt	1.1µM*	nt	nt	?
CCOc1nc2ccccc2nc1N1CCC(C(=O)NC(C)c2ccccc2)CC1 (stereo unspecified)	nt	nt	nt	nt	nt	24%
Cn1c(-c2ccccc2)cnc1NCc1cc(Cl)ccc1O	?	-18%	35µM*	56µM*	nt	?
CN(Cc1ccccc1N1CCCC1)C(=O)c1ccc(S(=O)(=O)N2CCCC2)cc1	nt	nt	nt	nt	nt	-36%
C[N+](C)(C)CC/C=C1/c2ccccc2CSc2ccccc21	43%	3%	50µM*	79µM*	?	8%
c1ccc(-c2nc(-c3ccccn3)nc(-c3ccccn3)n2)nc1	10%	?	-18%	-4%	47%[59 µM]	i
COc1cc2ccccc2cc1C(=O)OCc1ccc(C#N)cc1	nt	nt	nt	nt	nt	-1%
COc1ccc(C(=O)N/N=C(\C)c2ccc3c(c2)C2C=CCC2C(c2ccccc2)N3)cc1 (stereo unspecified)	-9%	79µM*	?	?	7.9µM*	nt
NC(=S)NCCC[C@H](N)C(=O)O	nt	56µM*	nt	nt	1.7µM*!	-18%[176 µM]
O=C(CSc1ncccc1C(=O)O)NC12CC3CC(CC(C3)C1)C2	27%	?	2%	?	32µM*	22µM*
CCOc1ccc(NC(=O)CCc2c(C)nc3cc(-c4ccc(Cl)cc4)nn3c2C)cc1	19%	nt	-13%	-19%	0.71µM*	-9%
C[C@H](C(=O)N1Cc2ccccc2CC2(CCN(C)CC2)C1)c1ccccc1	nt	nt	nt	nt	nt	13%[6.33 µM]
O=c1c(-c2ccc3c(c2)OCCO3)coc2cc(O)cc(O)c12	23%	20µM*	-17%	-30%	-1%[59 µM]	?
COc1ccc(OC)c(-c2nnc(SCC(=O)NC3CCCCC3)o2)c1	60%	9%	-11%	4%	45µM*	404%
O=C(CSc1nc2ccsc2c(=O)n1CC1CCC(C(=O)O)CC1)c1ccc(Cl)cc1 (stereo unspecified)	-19%	-17%	79µM*	nt	56µM*	-22%
Cn1nc(C(=O)OC2CCCCCC2)c2ccccc2c1=O	nt	nt	nt	nt	nt	14%
CC1=NN(c2ccccc2)C(=O)/C1=C\c1cn(-c2ccccc2)nc1C	8.9µM*	10%	?	nt	?	6%
O=C(Nc1nnc(SCCC2OCCO2)s1)C1CC(=O)N(c2ccccc2)C1 (stereo unspecified)	31%	-17%	-14%	-24%	22µM*	-28%
